# Test results published in the supplement of paper PMC13392028.
# In all, about 4,100 sequences were measured (“RBNS R-value (6-mer enrichment in protein-bound RNA vs input library)”: median about 0.99, highest 2% from about 1.4 on). The entries come from a sample that favours the highest values as a whole.
# Tested on: PfIESI-1 RRM domain (Plasmodium falciparum ortholog aa 875-1232, GST fusion)
# Experiment: RBNS R-value (6-mer enrichment in protein-bound RNA vs input library) (ratio); higher = stronger binding preference; the methods of the paper give 50 / 100 / 500 nM protein instead
# Method: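 RNA Bind-n-Seq: recombinant GST-tagged IESI-1 RRM domain was incubated at room temperature with a random 40-nt in vitro transcribed RNA library at 250, 500 or 1000 nM protein. Bound RNA was pulled down on glutathione beads and sequenced. R-value is the enrichment of each 6-mer in the bound RNA relative to the input library. Each 6-mer sits inside the random 40-mer context, not as an isolated oligo. Values are replicate 1 only.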
sequence,measurement,setting,value
GUGCGC,RBNS R-value,protein concentration: 250 nM,0.961
same,RBNS R-value,protein concentration: 500 nM,0.907
same,RBNS R-value,protein concentration: 1000 nM,0.975
GGAUAG,RBNS R-value,protein concentration: 250 nM,1.02
same,RBNS R-value,protein concentration: 500 nM,0.975
same,RBNS R-value,protein concentration: 1000 nM,0.995
UUAUCG,RBNS R-value,protein concentration: 250 nM,0.802
same,RBNS R-value,protein concentration: 500 nM,0.76
same,RBNS R-value,protein concentration: 1000 nM,0.799
GUCUUA,RBNS R-value,protein concentration: 250 nM,0.784
same,RBNS R-value,protein concentration: 500 nM,0.786
same,RBNS R-value,protein concentration: 1000 nM,0.826
AUGAUC,RBNS R-value,protein concentration: 250 nM,1.38
same,RBNS R-value,protein concentration: 500 nM,1.42
same,RBNS R-value,protein concentration: 1000 nM,1.24
CGAUAC,RBNS R-value,protein concentration: 250 nM,1.04
same,RBNS R-value,protein concentration: 500 nM,1.03
same,RBNS R-value,protein concentration: 1000 nM,1.02
AGAAUA,RBNS R-value,protein concentration: 250 nM,1.03
same,RBNS R-value,protein concentration: 500 nM,1.18
same,RBNS R-value,protein concentration: 1000 nM,1.1
CGAAAA,RBNS R-value,protein concentration: 250 nM,1.17
same,RBNS R-value,protein concentration: 500 nM,1.28
same,RBNS R-value,protein concentration: 1000 nM,1.23
AAAAAA,RBNS R-value,protein concentration: 250 nM,1.25
same,RBNS R-value,protein concentration: 500 nM,1.51
same,RBNS R-value,protein concentration: 1000 nM,1.36
CUUAAG,RBNS R-value,protein concentration: 250 nM,0.818
same,RBNS R-value,protein concentration: 500 nM,0.849
same,RBNS R-value,protein concentration: 1000 nM,0.846
AUGCGU,RBNS R-value,protein concentration: 250 nM,0.924
same,RBNS R-value,protein concentration: 500 nM,0.929
same,RBNS R-value,protein concentration: 1000 nM,0.959
GUGAUU,RBNS R-value,protein concentration: 250 nM,1.83
same,RBNS R-value,protein concentration: 500 nM,2.01
same,RBNS R-value,protein concentration: 1000 nM,1.61
ACCCCG,RBNS R-value,protein concentration: 250 nM,1.29
same,RBNS R-value,protein concentration: 500 nM,1.16
same,RBNS R-value,protein concentration: 1000 nM,1.25
UUAUUA,RBNS R-value,protein concentration: 250 nM,0.766
same,RBNS R-value,protein concentration: 500 nM,0.749
same,RBNS R-value,protein concentration: 1000 nM,0.734
UUGAUA,RBNS R-value,protein concentration: 250 nM,1.72
same,RBNS R-value,protein concentration: 500 nM,1.92
same,RBNS R-value,protein concentration: 1000 nM,1.6
UGAGAG,RBNS R-value,protein concentration: 250 nM,1.18
same,RBNS R-value,protein concentration: 500 nM,1.16
same,RBNS R-value,protein concentration: 1000 nM,1.19
AAUGUA,RBNS R-value,protein concentration: 250 nM,0.778
same,RBNS R-value,protein concentration: 500 nM,0.871
same,RBNS R-value,protein concentration: 1000 nM,0.819
AUUCGU,RBNS R-value,protein concentration: 250 nM,0.903
same,RBNS R-value,protein concentration: 500 nM,0.913
same,RBNS R-value,protein concentration: 1000 nM,0.916
CAAUGG,RBNS R-value,protein concentration: 250 nM,1.03
same,RBNS R-value,protein concentration: 500 nM,1.03
same,RBNS R-value,protein concentration: 1000 nM,1.06
UCGAUA,RBNS R-value,protein concentration: 250 nM,0.937
same,RBNS R-value,protein concentration: 500 nM,0.932
same,RBNS R-value,protein concentration: 1000 nM,0.928
CGGGGA,RBNS R-value,protein concentration: 250 nM,1.15
same,RBNS R-value,protein concentration: 500 nM,1.1
same,RBNS R-value,protein concentration: 1000 nM,1.16
GAGAGA,RBNS R-value,protein concentration: 250 nM,1.26
same,RBNS R-value,protein concentration: 500 nM,1.29
same,RBNS R-value,protein concentration: 1000 nM,1.28
AUAAUG,RBNS R-value,protein concentration: 250 nM,0.87
same,RBNS R-value,protein concentration: 500 nM,0.985
same,RBNS R-value,protein concentration: 1000 nM,0.875
GCCGAG,RBNS R-value,protein concentration: 250 nM,1.23
same,RBNS R-value,protein concentration: 500 nM,1.16
same,RBNS R-value,protein concentration: 1000 nM,1.2
ACUGAG,RBNS R-value,protein concentration: 250 nM,1.08
same,RBNS R-value,protein concentration: 500 nM,1.13
same,RBNS R-value,protein concentration: 1000 nM,1.11
CAUUAG,RBNS R-value,protein concentration: 250 nM,0.827
same,RBNS R-value,protein concentration: 500 nM,0.851
same,RBNS R-value,protein concentration: 1000 nM,0.841
CUCACC,RBNS R-value,protein concentration: 250 nM,1.06
same,RBNS R-value,protein concentration: 500 nM,0.994
same,RBNS R-value,protein concentration: 1000 nM,1.04
AAUGUU,RBNS R-value,protein concentration: 250 nM,0.827
same,RBNS R-value,protein concentration: 500 nM,0.922
same,RBNS R-value,protein concentration: 1000 nM,0.9
AGGCGG,RBNS R-value,protein concentration: 250 nM,1.02
same,RBNS R-value,protein concentration: 500 nM,0.987
same,RBNS R-value,protein concentration: 1000 nM,1.05
ACGAUG,RBNS R-value,protein concentration: 250 nM,1.33
same,RBNS R-value,protein concentration: 500 nM,1.38
same,RBNS R-value,protein concentration: 1000 nM,1.21
ACGGGA,RBNS R-value,protein concentration: 250 nM,1.1
same,RBNS R-value,protein concentration: 500 nM,1.06
same,RBNS R-value,protein concentration: 1000 nM,1.1
UCGAGA,RBNS R-value,protein concentration: 250 nM,1.26
same,RBNS R-value,protein concentration: 500 nM,1.23
same,RBNS R-value,protein concentration: 1000 nM,1.22
GUGUCA,RBNS R-value,protein concentration: 250 nM,0.85
same,RBNS R-value,protein concentration: 500 nM,0.872
same,RBNS R-value,protein concentration: 1000 nM,0.887
AAUUUC,RBNS R-value,protein concentration: 250 nM,1.06
same,RBNS R-value,protein concentration: 500 nM,1.11
same,RBNS R-value,protein concentration: 1000 nM,1.05
GAAUGC,RBNS R-value,protein concentration: 250 nM,1.08
same,RBNS R-value,protein concentration: 500 nM,1.07
same,RBNS R-value,protein concentration: 1000 nM,1.08
CGGUCA,RBNS R-value,protein concentration: 250 nM,0.933
same,RBNS R-value,protein concentration: 500 nM,0.898
same,RBNS R-value,protein concentration: 1000 nM,0.979
GGGAAC,RBNS R-value,protein concentration: 250 nM,1.14
same,RBNS R-value,protein concentration: 500 nM,1.14
same,RBNS R-value,protein concentration: 1000 nM,1.17
GCUUGC,RBNS R-value,protein concentration: 250 nM,1.01
same,RBNS R-value,protein concentration: 500 nM,0.943
same,RBNS R-value,protein concentration: 1000 nM,0.985
CUGAAU,RBNS R-value,protein concentration: 250 nM,1.01
same,RBNS R-value,protein concentration: 500 nM,1.05
same,RBNS R-value,protein concentration: 1000 nM,1.01
ACAUGA,RBNS R-value,protein concentration: 250 nM,1.25
same,RBNS R-value,protein concentration: 500 nM,1.37
same,RBNS R-value,protein concentration: 1000 nM,1.2
CGUGAC,RBNS R-value,protein concentration: 250 nM,1
same,RBNS R-value,protein concentration: 500 nM,0.946
same,RBNS R-value,protein concentration: 1000 nM,1
GGAUGC,RBNS R-value,protein concentration: 250 nM,1.04
same,RBNS R-value,protein concentration: 500 nM,0.968
same,RBNS R-value,protein concentration: 1000 nM,1.07
CCCUCG,RBNS R-value,protein concentration: 250 nM,1.05
same,RBNS R-value,protein concentration: 500 nM,0.973
same,RBNS R-value,protein concentration: 1000 nM,1.06
GUGAUC,RBNS R-value,protein concentration: 250 nM,1.06
same,RBNS R-value,protein concentration: 500 nM,1.1
same,RBNS R-value,protein concentration: 1000 nM,1.06
CGAUGU,RBNS R-value,protein concentration: 250 nM,1.13
same,RBNS R-value,protein concentration: 500 nM,1.16
same,RBNS R-value,protein concentration: 1000 nM,1.09
UAUUGA,RBNS R-value,protein concentration: 250 nM,1.07
same,RBNS R-value,protein concentration: 500 nM,1.14
same,RBNS R-value,protein concentration: 1000 nM,0.985
GAUGGG,RBNS R-value,protein concentration: 250 nM,1.47
same,RBNS R-value,protein concentration: 500 nM,1.46
same,RBNS R-value,protein concentration: 1000 nM,1.34
UAUGAU,RBNS R-value,protein concentration: 250 nM,1.95
same,RBNS R-value,protein concentration: 500 nM,2.17
same,RBNS R-value,protein concentration: 1000 nM,1.61
GAAAAU,RBNS R-value,protein concentration: 250 nM,1.12
same,RBNS R-value,protein concentration: 500 nM,1.29
same,RBNS R-value,protein concentration: 1000 nM,1.19
UGAUAU,RBNS R-value,protein concentration: 250 nM,1.5
same,RBNS R-value,protein concentration: 500 nM,1.69
same,RBNS R-value,protein concentration: 1000 nM,1.38
UCCGAA,RBNS R-value,protein concentration: 250 nM,1.1
same,RBNS R-value,protein concentration: 500 nM,1.1
same,RBNS R-value,protein concentration: 1000 nM,1.13
GAUGUU,RBNS R-value,protein concentration: 250 nM,1.47
same,RBNS R-value,protein concentration: 500 nM,1.53
same,RBNS R-value,protein concentration: 1000 nM,1.31
UGUAAU,RBNS R-value,protein concentration: 250 nM,0.85
same,RBNS R-value,protein concentration: 500 nM,0.907
same,RBNS R-value,protein concentration: 1000 nM,0.853
AGUGAU,RBNS R-value,protein concentration: 250 nM,1.55
same,RBNS R-value,protein concentration: 500 nM,1.73
same,RBNS R-value,protein concentration: 1000 nM,1.44
CUGAUU,RBNS R-value,protein concentration: 250 nM,2.52
same,RBNS R-value,protein concentration: 500 nM,2.66
same,RBNS R-value,protein concentration: 1000 nM,1.97
GGUGAU,RBNS R-value,protein concentration: 250 nM,1.33
same,RBNS R-value,protein concentration: 500 nM,1.4
same,RBNS R-value,protein concentration: 1000 nM,1.28
